# Source: PubChem BioAssay (National Center for Advancing Translational Sciences (NCATS))
# Sm TGR inh – inhibitors of Schistosoma mansoni thioredoxin glutathione reductase. 3% of 360,000 active. AID 485364. Potency, µM (highest dose often 114 µM), most hits filed as inhibitors. purified TGR, DTNB reduction, TNB absorbance 405 nm. Q962Y6; also: nearly all actives have a fitted effect of over 60% in size
#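 Kinetic colorimetric format: TGR-catalysed, NADPH-driven DTNB reduction monitored via TNB absorbance. Enzyme dispensed at 20 nM; compound exposure 15 min at room temperature before reaction start.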
# HCMV antiviral – blocks human cytomegalovirus replication; HFF cells, HCMV-luciferase reporter, 72 h; hits give low values; activity change, negative = inhibition, % at 57.5 µM; 4.5% of 410,000 active; AID 1259415; in the data active = activity change below about -60%; inconclusive = no clear call, values can overlap the other calls; inactive = above about -39%
#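 Two-dose cell screen: HFF monolayers treated with compounds and infected with luciferase-expressing HCMV at 1 PFU/cell, 72 h at 37C, then lysed for luciferase measurement.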
# Pf growth 48h – inhibits P. falciparum growth in the first generation, 48 h; P. falciparum luciferase growth in erythrocytes, 48 h; Potency, µM (doses to about 28.7 µM), hits mostly inhibitors; 5.9% of 310,000 active; AID 504832
#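 Growth was read as firefly luciferase luminescence after a 48 h, 37 C, 5% CO2 exposure of compounds to reporter-bearing P. falciparum cultures (0.1% parasitemia, 2% hematocrit final) in Albumax-supplemented RPMI 1640.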
# Pf growth 96h – inhibits malaria parasite growth, 96 h | P. falciparum luciferase reporter growth, 96 h | Potency, µM (titrated, usually from 28.7 µM), hits mostly inhibitors | 6.9% of 320,000 active | AID 504834
#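 Luminescence readout: decreased luciferase signal marks inhibited growth of reporter-expressing P. falciparum in infected red cells (2% hematocrit, 0.05% parasitemia final), exposed to compound two generations (96 h, 37 C, 5% CO2).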
# FBPA Giardia inh – inhibitors of Giardia lamblia fructose-1,6-bisphosphate aldolase. A8B2U2. purified Giardia FBPA. Potency, µM (series often up to 59.6 µM), usual class: inhibitors. 0.71% of 290,000 active; also: nearly all actives have a fitted effect of over 55% in size
# Target sequence (A8B2U2 whole entry, looked up): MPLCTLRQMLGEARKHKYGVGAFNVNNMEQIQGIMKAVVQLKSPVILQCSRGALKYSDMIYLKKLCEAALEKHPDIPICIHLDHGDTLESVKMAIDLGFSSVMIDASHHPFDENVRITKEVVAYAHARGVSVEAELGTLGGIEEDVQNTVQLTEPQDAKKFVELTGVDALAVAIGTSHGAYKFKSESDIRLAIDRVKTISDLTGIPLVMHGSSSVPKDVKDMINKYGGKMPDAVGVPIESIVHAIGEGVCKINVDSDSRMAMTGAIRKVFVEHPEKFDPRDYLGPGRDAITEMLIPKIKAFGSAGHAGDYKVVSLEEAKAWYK
#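 40 nM FBPA preincubated 10 min at RT with compound (up to 57.5 uM final), then substrate plus GAPDH/TPI/NAD/arsenate coupling and diaphorase/resazurin added. Fluorescence read after 20 min at RT, 525/598 nm.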
# Hits are given with their value; . = inactive; ? = inconclusive; / = no result shown. Compounds with a hit are over-represented: about 14% of the library has one in this group of screens. Unless noted, calls follow the shape of the dose curve; as a rule, active = well fitted curve in the direction sought with a large enough effect; inconclusive = small, poorly fitted or top-dose-only effect, or another doubt; inactive = no such curve, though single readings can be large; an effect the other way counts as inactive or inconclusive.
SMILES,Sm TGR inh,HCMV antiviral,Pf growth 48h,Pf growth 96h,FBPA Giardia inh
CCN(CC(=O)NCc1cccs1)C(=O)CCCOc1ccc(C(C)(C)C)cc1,.,-105,?,?,/
Cc1cc(/C=N/N2CCN(C)CC2)c(C)n1-c1ccc(Cl)cc1,?,.,12µM,?,.
C[C@@H](/C=C\c1cccc(Oc2ccc(F)cc2)c1)N(O)C(N)=O,/,/,/,/,.
Cc1ccc2[nH]cc(S(=O)(=O)c3ccc(F)cc3)c(=O)c2c1,.,.,.,.,.
Cc1cc(S(=O)(=O)NCc2ccncc2)c(C)cc1Br,.,-87,.,?,/
Cc1ccc(C(=O)COC(=O)c2ccc3c(c2)C(=O)N(c2cccc4ncccc24)C3=O)cc1,.,-94.1,.,.,.
CCOC(=O)C1=CC[C@H]2c3c(c4ccccc4n3C)C(=O)C1N2Cc1ccccc1,/,.,/,/,/
CC(C)c1ccc2oc(=O)cc(CN3CCCCC3)c2c1,.,.,7.4µM,?,.
COc1cc(C(=O)NCC2CCCCC2)ccc1OCc1c(C)noc1C,.,.,.,?,/
CN1CC=C2C(C#N)=C(N)C(C#N)(C#N)[C@H](c3cccs3)[C@H]2C1,.,/,.,.,?
CCOC(=O)c1nc2ccccc2c(=O)n1-c1ccc(C)cc1C,.,?,?,?,.
COCCNC(=O)/C(C#N)=C/c1ccc(C)o1,.,.,.,.,.
CCCCN1C(=O)C(=O)N(CC(=O)c2cc(C)n(-c3cc(C)on3)c2C)C1=O,.,.,10µM,?,/
CC1(C)CC(=O)C2=C(C1)N(N1CCOCC1)C(N)=C(C#N)C2c1cccnc1 (centres undefined),.,.,.,/,.
CCCCCCN1C=CC(=C2C(=O)c3ccccc3C2=O)C=C1,.,-66.4,.,.,.
CN(C)S(=O)(=O)c1ccc(Cl)c(NC(=O)COC(=O)/C=C/c2ccco2)c1,35.5µM,.,.,.,.
CCOC(=O)N1CCN(c2ccnc3cc(Cl)ccc23)CC1,.,-63,2.6µM,2.3µM,.
COc1ccc(NC(=O)N2C[C@H]3CON(C)[C@H]3C[C@H]2c2ccc(N3CCCCC3)cc2)cc1,/,.,/,/,/
O=C(NC1CCCCC1)N(CCN1CCOCC1)Cc1cc2cc3c(cc2[nH]c1=O)OCCO3,.,?,.,?,.
O=C(O)CC(NC(=O)C1c2ccccc2Oc2ccccc21)c1ccc(Cl)cc1 (centres undefined),.,-88,.,.,.
CCCCn1c(SCC(=O)Nc2ccccc2C(F)(F)F)nc2ccsc2c1=O,.,.,.,12µM,.
COc1ccc(Oc2nc(-c3ccccn3)nc3ccccc23)cc1,.,-70,1.7µM,0.37µM,.
O=C(Cc1ccccn1)N1CC(=O)N2[C@H](CO)[C@@H](c3ccc(Br)cc3)[C@H]2C1,/,-101.1,/,/,/
CCCCCNC(=O)Cn1c(=O)c2c(ncn2CC(C)C)n(Cc2ccccc2)c1=O,.,.,?,.,.
CCN(CC)C(=O)Cn1cc(C(=O)C(=O)N2CCN(c3ccc([N+](=O)[O-])cc3)CC2)c2ccccc21,.,.,.,?,/
SMILES,Sm TGR inh,HCMV antiviral,Pf growth 48h,Pf growth 96h,FBPA Giardia inh
NC(=O)CSc1nc2ccccc2c(=O)n1Cc1ccccc1,.,.,.,.,.
c1ccc(C2=Nc3ccccc3OC2)cc1,50µM,.,/,?,.
CCN(CC)S(=O)(=O)c1ccc2[nH]cc(C(=O)NCCCN3CCCCC3)c(=O)c2c1,.,.,?,?,.
CCc1nc(C)cn1S(=O)(=O)c1cc(C)c(OC)cc1C,.,.,/,?,.
Clc1ccc(-c2n[nH]c3c2CCCC3)cc1,.,-72,.,.,.
CCOc1cc(C(Nc2cc(C)ccn2)c2ccc3cccnc3c2O)ccc1OC (centres undefined),0.282µM,-96.6,/,/,/
Cc1c2cnn(-c3ccccc3)c(=O)c2c(C)n1CC(=O)NCc1ccccc1Br,.,.,/,/,/
CCC(=O)Nc1cccc(C(=O)/C=C/c2ccccc2)c1,?,-104.5,.,?,.
